# The whole screen tested about 5,500 compounds, of which about 2,000 (36%) were called active. Inconclusive results (about 18%) are left out. The list shows a part of the results. Values without a mark were called inactive. Cut-off read from the data, not from the text of the source: active = normalized growth mostly below about 0.91 (no sharp cut-off); inconclusive = no clear call, values can overlap the other calls; inactive = mostly above about 0.92.
# Assay: chemical genetic growth profiling, strain panel (AID 1159580);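 note: tested at 20 µM; growth read once vehicle control cultures reached saturation at 30 °C; 1 = growth at the plate median or of vehicle wells; lower values mean less growth of the strain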
# Settings: growth OD
structure (smiles),measurement,setting,value
O=C(O)c1cccnc1,normalized growth,"S. cerevisiae deletion strains, locus YJR075W, strain HOC1, stronger effect = lower value",1.06
same,normalized growth,"S. cerevisiae deletion strains, locus YKL009W, strain mrt4, stronger effect = lower value",0.982
same,normalized growth,"S. cerevisiae deletion strains, locus YKL068W, stronger effect = lower value",0.991
same,normalized growth,"S. cerevisiae deletion strains, locus YKL085W, strain MDH1 (second series), stronger effect = lower value",1.01
same,normalized growth,"S. cerevisiae deletion strains, locus YKL085W, strain MDH1, stronger effect = lower value",1.01
same,normalized growth,"S. cerevisiae deletion strains, locus YKL160W, strain elf1, stronger effect = lower value",1.01
same,normalized growth,"S. cerevisiae deletion strains, locus YKL190W, strain CNB1, stronger effect = lower value",0.997
same,normalized growth,"S. cerevisiae deletion strains, locus YKR001C, strain vps1, stronger effect = lower value",0.986
same,normalized growth,"S. cerevisiae deletion strains, locus YKR026C, strain gcn3, stronger effect = lower value",0.988
same,normalized growth,"S. cerevisiae deletion strains, locus YKR091W, strain srl3, stronger effect = lower value",0.996
same,normalized growth,"S. cerevisiae deletion strains, locus YLL001W, strain dnm1, stronger effect = lower value",0.999
same,normalized growth,"S. cerevisiae deletion strains, locus YLL026W, stronger effect = lower value",1
same,normalized growth,"S. cerevisiae deletion strains, locus YLL041C, strain sdh2, stronger effect = lower value",0.992
same,normalized growth,"S. cerevisiae deletion strains, locus YLR027C, strain aat2, stronger effect = lower value",1
same,normalized growth,"S. cerevisiae deletion strains, locus YLR039C, strain RIC1, stronger effect = lower value",0.982
same,normalized growth,"S. cerevisiae deletion strains, locus YLR058C, strain SHM2, stronger effect = lower value",0.981
same,normalized growth,"S. cerevisiae deletion strains, locus YLR102C, strain apc9, stronger effect = lower value",0.997
same,normalized growth,"S. cerevisiae deletion strains, locus YLR113W, strain HOG1, stronger effect = lower value",0.995
same,normalized growth,"S. cerevisiae deletion strains, locus YLR221C, strain rsa3, stronger effect = lower value",1.02
same,normalized growth,"S. cerevisiae deletion strains, locus YLR258W, strain gsy2, stronger effect = lower value",1.01
same,normalized growth,"S. cerevisiae deletion strains, locus YLR262C, strain YPT6 (second series), stronger effect = lower value",1.01
same,normalized growth,"S. cerevisiae deletion strains, locus YLR262C, strain YPT6, stronger effect = lower value",0.941
same,normalized growth,"S. cerevisiae deletion strains, locus YLR268W, strain sec22, stronger effect = lower value",1.13 [resistant] (active)
same,normalized growth,"S. cerevisiae deletion strains, locus YLR320W, strain mms22, stronger effect = lower value",1.02
same,normalized growth,"S. cerevisiae deletion strains, locus YLR330W, strain CHS5, stronger effect = lower value",0.999
same,normalized growth,"S. cerevisiae deletion strains, locus YLR342W, strain FKS1 (second series), stronger effect = lower value",0.999
same,normalized growth,"S. cerevisiae deletion strains, locus YLR342W, strain FKS1, stronger effect = lower value",0.992
same,normalized growth,"S. cerevisiae deletion strains, locus YLR357W, strain rsc2, stronger effect = lower value",0.991
same,normalized growth,"S. cerevisiae deletion strains, locus YLR370C, strain arc18, stronger effect = lower value",1
same,normalized growth,"S. cerevisiae deletion strains, locus YLR371W, strain rom2, stronger effect = lower value",0.985
same,normalized growth,"S. cerevisiae deletion strains, locus YLR384C, strain iki3, stronger effect = lower value",1.01
same,normalized growth,"S. cerevisiae deletion strains, locus YLR418C, strain cdc73, stronger effect = lower value",1.04
same,normalized growth,"S. cerevisiae deletion strains, locus YML016C, strain PPZ1, stronger effect = lower value",1.01
same,normalized growth,"S. cerevisiae deletion strains, locus YML032C, strain rad52, stronger effect = lower value",1.05
same,normalized growth,"S. cerevisiae deletion strains, locus YML120C, strain ndi1, stronger effect = lower value",0.993
same,normalized growth,"S. cerevisiae deletion strains, locus YML124C, strain tub3, stronger effect = lower value",0.995
same,normalized growth,"S. cerevisiae deletion strains, locus YMR058W, strain fet3, stronger effect = lower value",0.996
same,normalized growth,"S. cerevisiae deletion strains, locus YMR078C, strain ctf18, stronger effect = lower value",0.991
same,normalized growth,"S. cerevisiae deletion strains, locus YMR125W, strain sto1, stronger effect = lower value",0.979
same,normalized growth,"S. cerevisiae deletion strains, locus YMR129W, stronger effect = lower value",0.97
same,normalized growth,"S. cerevisiae deletion strains, locus YMR205C, strain PFK2, stronger effect = lower value",1.04
same,normalized growth,"S. cerevisiae deletion strains, locus YMR223W, strain ubp8, stronger effect = lower value",1
same,normalized growth,"S. cerevisiae deletion strains, locus YMR231W, strain pep5, stronger effect = lower value",1
same,normalized growth,"S. cerevisiae deletion strains, locus YMR263W, strain SAP30, stronger effect = lower value",1.01
same,normalized growth,"S. cerevisiae deletion strains, locus YMR307W, strain GAS1, stronger effect = lower value",0.938
same,normalized growth,"S. cerevisiae deletion strains, locus YNL067W, strain RPL9B, stronger effect = lower value",1.03
same,normalized growth,"S. cerevisiae deletion strains, locus YNL071W, strain lat1, stronger effect = lower value",0.975
same,normalized growth,"S. cerevisiae deletion strains, locus YNL128W, strain TEP1, stronger effect = lower value",0.971
same,normalized growth,"S. cerevisiae deletion strains, locus YNL153C, strain GIM3, stronger effect = lower value",1.03
same,normalized growth,"S. cerevisiae deletion strains, locus YNL183C, strain NPR1, stronger effect = lower value",0.961
same,normalized growth,"S. cerevisiae deletion strains, locus YNL209W, strain ssb2, stronger effect = lower value",0.99
same,normalized growth,"S. cerevisiae deletion strains, locus YNL233W, strain BNI4, stronger effect = lower value",1.05
same,normalized growth,"S. cerevisiae deletion strains, locus YNL248C, strain rpa49, stronger effect = lower value",1.01
same,normalized growth,"S. cerevisiae deletion strains, locus YNL250W, strain rad50, stronger effect = lower value",0.991
same,normalized growth,"S. cerevisiae deletion strains, locus YNL271C, strain bni1, stronger effect = lower value",0.992
same,normalized growth,"S. cerevisiae deletion strains, locus YNL298W, strain CLA4, stronger effect = lower value",0.977
same,normalized growth,"S. cerevisiae deletion strains, locus YNL307C, strain MCK1, stronger effect = lower value",1.02
same,normalized growth,"S. cerevisiae deletion strains, locus YNL322C, strain KRE1 (second series), stronger effect = lower value",0.997
same,normalized growth,"S. cerevisiae deletion strains, locus YNL322C, strain KRE1, stronger effect = lower value",0.996
same,normalized growth,"S. cerevisiae deletion strains, locus YNR049C, strain mso1, stronger effect = lower value",0.994
same,normalized growth,"S. cerevisiae deletion strains, locus YNR052C, strain pop2, stronger effect = lower value",1
same,normalized growth,"S. cerevisiae deletion strains, locus YOL006C, strain TOP1, stronger effect = lower value",1.03
same,normalized growth,"S. cerevisiae deletion strains, locus YOL012C, strain htz1",1.06
same,normalized growth,"S. cerevisiae deletion strains, locus YOL147C, strain pex11, stronger effect = lower value",1
same,normalized growth,"S. cerevisiae deletion strains, locus YOR001W, strain rrp6, stronger effect = lower value",0.977
same,normalized growth,"S. cerevisiae deletion strains, locus YOR061W, strain CKA2, stronger effect = lower value",0.97
same,normalized growth,"S. cerevisiae deletion strains, locus YOR069W, strain VPS5, stronger effect = lower value",0.996
same,normalized growth,"S. cerevisiae deletion strains, locus YOR070C, strain gyp1, stronger effect = lower value",1
same,normalized growth,"S. cerevisiae deletion strains, locus YOR080W, strain dia2, stronger effect = lower value",0.993
same,normalized growth,"S. cerevisiae deletion strains, locus YOR083W, strain WHI5, stronger effect = lower value",1.03
same,normalized growth,"S. cerevisiae deletion strains, locus YOR106W, strain vam3, stronger effect = lower value",1.05
same,normalized growth,"S. cerevisiae deletion strains, locus YOR136W, strain idh2, stronger effect = lower value",1
same,normalized growth,"S. cerevisiae deletion strains, locus YOR144C, strain elg1, stronger effect = lower value",0.995
same,normalized growth,"S. cerevisiae deletion strains, locus YOR184W, strain ser1, stronger effect = lower value",1.03
same,normalized growth,"S. cerevisiae deletion strains, locus YOR231W, strain MKK1, stronger effect = lower value",1.01
same,normalized growth,"S. cerevisiae deletion strains, locus YOR265W, strain rbl2, stronger effect = lower value",1
same,normalized growth,"S. cerevisiae deletion strains, locus YOR270C, strain vph1, stronger effect = lower value",0.978
same,normalized growth,"S. cerevisiae deletion strains, locus YOR290C, strain snf2, stronger effect = lower value",0.996
same,normalized growth,"S. cerevisiae deletion strains, locus YOR316C, strain cot1, stronger effect = lower value",0.998
same,normalized growth,"S. cerevisiae deletion strains, locus YPL051W, strain arl3, stronger effect = lower value",1.05
same,normalized growth,"S. cerevisiae deletion strains, locus YPL055C, strain LGE1, stronger effect = lower value",1.01
same,normalized growth,"S. cerevisiae deletion strains, locus YPL078C, strain atp4, stronger effect = lower value",0.999
same,normalized growth,"S. cerevisiae deletion strains, locus YPL106C, strain sse1, stronger effect = lower value",1.03
same,normalized growth,"S. cerevisiae deletion strains, locus YPL240C, strain hsp82, stronger effect = lower value",1.01
same,normalized growth,"S. cerevisiae deletion strains, locus YPL241C, strain CIN2, stronger effect = lower value",0.992
same,normalized growth,"S. cerevisiae deletion strains, locus YPL256C, strain CLN2, stronger effect = lower value",1.01
same,normalized growth,"S. cerevisiae deletion strains, locus YPR119W, strain clb2, stronger effect = lower value",0.998
same,normalized growth,"S. cerevisiae deletion strains, locus YPR141C, strain kar3, stronger effect = lower value",0.991
same,normalized growth,"S. cerevisiae deletion strains, locus YPR163C, strain tif3, stronger effect = lower value",0.995
same,normalized growth,"S. cerevisiae deletion strains, locus YPR167C, strain met16, stronger effect = lower value",1
same,normalized growth,"S. cerevisiae deletion strains, strain wtn01, stronger effect = lower value",1.04
same,normalized growth,"S. cerevisiae strains, strain wild type, stronger effect = lower value",0.995

# Reference: PubChem BioAssay AID1159580 (chemical genetic matrix, 2015)
